From PubChem BioAssay (NCI) come the findings set out here.

Among the test systems are SK-MEL-2 melanoma; EKVX NSCLC; SN12C renal; UO-31 renal; TK-10 renal; ACHN renal; CAKI-1 renal; CCRF-CEM leukemia; MOLT-4 leukemia; SR leukemia; RPMI-8226 leukemia; OVCAR-8 ovarian; OVCAR-5 ovarian; OVCAR-4 ovarian; SK-OV-3 ovarian; IGROV1 ovarian; OVCAR-3 ovarian; HS 578T breast; NCI/ADR-RES ovarian; A498 renal.
What all share (test): NCI-60 one-dose screen, 48 h (100 = growth as untreated, 0 = no growth, -100 = all killed)
What all share (settings): 10 µM unless noted

This is part of a sample that, as a whole, favours compounds with a hit. Of some 83,000 tested, about 20% had one in any assay.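 For each line, cells grew in 96-well plates with the test compound present at a single concentration for 48 hours.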 A number with no mark means an inactive call. Activity calls are given as the source filed them. The calls were made as follows: active = growth percent below 10; inactive = the rest.

As for `CC1=C(C(=O)c2ccccc2)C(c2ccc3c(c2)OCO3)NC(=S)N1` (stereo unspecified), the growth was 60.5% with SK-MEL-2 melanoma; 73.5% in the test with EKVX NSCLC; 51.4% with SN12C renal; 55.7% in the test with UO-31 renal; 66% in the test with TK-10 renal; 45.5% with ACHN renal. Further, the growth was 35.6% in the test on CAKI-1 renal; 41.2% in the test on CCRF-CEM leukemia; 36.6% with MOLT-4 leukemia; 6.28% (active) in the test on SR leukemia; 44% in the test with RPMI-8226 leukemia; 46.7% in the test with OVCAR-8 ovarian. For the same compound, the growth is 72.5% in the test with OVCAR-5 ovarian; 82.3% with OVCAR-4 ovarian; 51.6% with SK-OV-3 ovarian; 46.1% in the test with IGROV1 ovarian; 12.9% in the test on OVCAR-3 ovarian; 23.4% in the test with HS 578T breast. For the same compound, in the test on NCI/ADR-RES ovarian, the growth was 43.3%.
As for `C#CCOc1cc(/C=N/Nc2nc(-c3ccc(OC)cc3)cs2)ccc1O`, the growth was 93.3% with SK-MEL-2 melanoma; 67.8% in the test with EKVX NSCLC; 86.8% in the test on SN12C renal; 72.6% with UO-31 renal; 94.2% with TK-10 renal; 90.8% in the test with ACHN renal. Moreover, the growth in the test with CAKI-1 renal is 77.6%; with A498 renal, 82.4%; in the test with CCRF-CEM leukemia, 82.2%; in the test on MOLT-4 leukemia, 87.3%; with SR leukemia, 74.4%; with RPMI-8226 leukemia it was 63.3%. In addition, the growth in the test with OVCAR-8 ovarian is 87.9%; in the test on OVCAR-5 ovarian, 97.1%; in the test on OVCAR-4 ovarian it was 71.7%; in the test with IGROV1 ovarian it was 91.8%; in the test with OVCAR-3 ovarian, 86.3%; in the test with HS 578T breast it was 95.8%. Moreover, the growth with NCI/ADR-RES ovarian was 85.1%.
`COc1cc(OC)cc(C(=O)Nc2cnc(Nc3ccc(N4CCOCC4)nc3)nc2Oc2ccc(C(F)(F)F)cc2)c1`: the growth in the test with SK-MEL-2 melanoma is 94.6%; in the test on EKVX NSCLC, 90.2%; in the test with SN12C renal, 43.6%; in the test with UO-31 renal it was 58.1%; in the test on TK-10 renal it was 81.9%; in the test on ACHN renal, 66.4%. Besides, the growth is 59.7% in the test with CAKI-1 renal; 77.7% with A498 renal; 86% with CCRF-CEM leukemia; 80.7% in the test with MOLT-4 leukemia; 73% with SR leukemia; 86.2% in the test with RPMI-8226 leukemia. The growth in the test on OVCAR-8 ovarian is 39.7%; in the test with OVCAR-5 ovarian, 92.9%; with OVCAR-4 ovarian, 8.78% (active); in the test on IGROV1 ovarian it was 77.4%; in the test with OVCAR-3 ovarian it was 62.8%; with HS 578T breast, 30.4%. In the test with NCI/ADR-RES ovarian, the growth was 60.1%.
With `COc1cccc(/C=C2\CCc3ccccc3C2=O)c1`, the growth in the test on SK-MEL-2 melanoma is 82.9%; with EKVX NSCLC, 87.9%; in the test on SN12C renal, 84.6%; in the test on UO-31 renal, 72.5%; in the test with TK-10 renal, 94.4%; in the test with ACHN renal, 95.7%. Besides, the growth in the test with CAKI-1 renal was 77.3%; in the test with CCRF-CEM leukemia it was 37.7%; in the test with MOLT-4 leukemia, 71.6%; with SR leukemia, 21%; in the test on RPMI-8226 leukemia, 6.5% (active); with OVCAR-8 ovarian it was 92.5%. The growth was 85.9% in the test on OVCAR-5 ovarian; 88.5% in the test on OVCAR-4 ovarian; 86.5% in the test with SK-OV-3 ovarian; 80.7% in the test with IGROV1 ovarian; 89.5% with OVCAR-3 ovarian; 87.4% with HS 578T breast.
For `CNC(=O)c1cc(Oc2cccc3nc(NC(=O)Nc4ccc(F)cc4F)ccc23)ccn1`, the growth in the test on SK-MEL-2 melanoma was 71%; with EKVX NSCLC it was -0.932% (active); in the test with SN12C renal, 10.6%; in the test on UO-31 renal it was 10.4%; in the test with TK-10 renal, -37.7% (active); in the test with ACHN renal, 33.6%. Moreover, the growth in the test with CAKI-1 renal was 72.7%; with A498 renal it was 68.1%; in the test on CCRF-CEM leukemia, 49.7%; with MOLT-4 leukemia, 53.6%; with SR leukemia, 18%; in the test on RPMI-8226 leukemia, 30.4%. The growth in the test with OVCAR-8 ovarian was 13.9%; with OVCAR-5 ovarian, 70.3%; with OVCAR-4 ovarian, -63.4% (active); in the test with IGROV1 ovarian, 35%; with OVCAR-3 ovarian, 0.213% (active); in the test on NCI/ADR-RES ovarian it was 22.5%.
Take `Cn1cc(-c2csc(-c3cn(CCO)c4ccc(F)cc34)n2)c2cccnc21`: the growth with SK-MEL-2 melanoma is 52.2%; in the test on EKVX NSCLC, 57.4%; with SN12C renal, 73.2%; with UO-31 renal it was 70.7%; in the test with ACHN renal, 69.5%; in the test with CAKI-1 renal, 78.4%. Besides, the growth in the test on CCRF-CEM leukemia was 44.4%; in the test on MOLT-4 leukemia, 46.7%; with SR leukemia, 20.7%; in the test on RPMI-8226 leukemia, 62.6%; in the test on OVCAR-8 ovarian it was 75.9%; in the test on OVCAR-5 ovarian, 65.6%. Moreover, the growth was 36% with OVCAR-4 ovarian; 73% in the test with SK-OV-3 ovarian; 51.9% in the test on IGROV1 ovarian; 49.7% in the test with OVCAR-3 ovarian; 79.8% in the test with HS 578T breast; 45.5% in the test on NCI/ADR-RES ovarian.
Take `C=CC(=O)NCc1cccc(Nc2ncc(Br)c(NCCCNC(=O)C3CCC3)n2)c1`: the growth was -50% (active) in the test on SK-MEL-2 melanoma; -27.1% (active) in the test on EKVX NSCLC; 1.99% (active) with SN12C renal; -9.45% (active) in the test on UO-31 renal; 7.42% (active) with ACHN renal; -25.3% (active) in the test on CAKI-1 renal. Also, the growth in the test with A498 renal is -59.5% (active); in the test with CCRF-CEM leukemia it was 1.57% (active); in the test with MOLT-4 leukemia it was -5.38% (active); in the test with SR leukemia, 2.53% (active); with RPMI-8226 leukemia, -14.7% (active); with OVCAR-8 ovarian it was 5.56% (active). For the same compound, the growth was 10.2% with OVCAR-5 ovarian; -2% (active) with OVCAR-4 ovarian; 1.89% (active) with IGROV1 ovarian; -33.4% (active) with OVCAR-3 ovarian; -14.1% (active) with HS 578T breast.
For `Cc1c(-c2cnc3ccc(Cl)cc3c2C(=O)O)nnn1-c1ccc(Cl)cc1`, the growth is 100% with SK-MEL-2 melanoma; 121% with EKVX NSCLC; 89.5% in the test on SN12C renal; 79% with UO-31 renal; 94.6% with ACHN renal; 95.8% in the test on CAKI-1 renal. Also, the growth in the test with A498 renal is 118%; in the test with CCRF-CEM leukemia it was 94%; in the test with MOLT-4 leukemia, 94.1%; with SR leukemia, 95.9%; in the test with RPMI-8226 leukemia, 105%; in the test on OVCAR-8 ovarian it was 101%. In addition, the growth was 89.9% in the test with OVCAR-5 ovarian; 106% in the test with OVCAR-4 ovarian; 90.4% in the test with SK-OV-3 ovarian; 108% in the test with IGROV1 ovarian; 110% in the test on OVCAR-3 ovarian; 101% with NCI/ADR-RES ovarian.
